The panel holds about 83,000 compounds, 20% with a hit somewhere; the sample as a whole holds those more often.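 How to read the values: 0–100, growth inhibition (40 = 60% inhibited); 0, no net growth; -100 to 0, cell death (-40 = 40% of starting cells died; -100 = all dead).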 Values without a mark were called inactive. The calls were made as follows: active = growth percent below 10; inactive = the rest.
Tested on: U251 CNS
Assay: NCI-60 one-dose screen, 48 h (100 = growth as untreated, 0 = no growth, -100 = all killed)
Conditions: 10 µM

| Structure (SMILES) | growth [%] |
| --- | --- |
| COCCCC/C(=N\OCCN)c1ccc(C(F)(F)F)cc1 | 97.4 |
| Cc1ccccc1N=C(c1ccccc1)C1C(=O)c2ccccc2C1=O | 87.7 |
| O=C(O)C(c1ccccc1)C(O)c1ccccc1 (stereo not given) | 91.9 |
| CC(C)(C)c1cc(O)c(C(C)(C)C)cc1O | 75.2 |
| O=C(CCNNC(=O)c1ccncc1)NCc1ccccc1 | 85.4 |
| CCCNc1ccc(C2=NCCCN2)cc1 | 87.4 |
| O=[N+]([O-])c1ccc(O)c(S(=O)(=O)O)c1 | 102 |
| O=C(O)c1cccc([N+](=O)[O-])c1O | 101 |
| C/C=C/CC(C)C(O)C1C(=O)NC(CC)C(=O)N(C)CC(=O)N(C)C(CC(C)C)C(=O)NC(C(C)C)C(=O)N(C)C(CC(C)C)C(=O)NC(C)C(=O)NC(C)C(=O)N(C)C(CC(C)C)C(=O)N(C)C(CC(C)C)C(=O)N(C)C(C(C)C)C(=O)N1C (stereo not given) | 29.7 |
| O=[N+]([O-])c1ccc(N=Nc2ccccc2)cc1 | 90.5 |
| O=C(CC(=O)c1ccccc1O)c1ccccc1 | 63.3 |
| CCn1c(=O)n(C)c2c(=O)n(C)c(=O)n(C)c21 | 99.3 |
| CCCCCCCCCCCCCCCCC1CC(=O)OC1=O (stereo not given) | 96.4 |
| O=C1c2ccccc2C(=O)N1OCc1ccccc1 | 113 |
| C[C@@H](c1ccccc1)[C@@H](C(=O)O)c1ccccc1 | 93.1 |
| Nc1ccc(CC(=O)O)c(N)c1 | 101 |
| CN(C)c1ccc(CNC(C(=O)c2ccccc2)c2ccccc2)cc1 (stereo not given) | 94.1 |
| CC(C)COC(=O)COC(=O)OCCOCCOC(=O)OCC(=O)OCC(C)C | 94.9 |
| S=C(Nc1ccccc1)N1CCCCC1 | 96.2 |

| Structure (SMILES) | growth [%] |
| --- | --- |
| O=C(O)CCCc1ccccc1 | 95.3 |
| COc1cc(OC)c2ccc(=O)oc2c1 | 98.8 |
| Nc1ccc(C(=O)c2ccc(N)c(Br)c2)cc1Br | 18.2 |
| CCCC(=O)c1cc(C)ccc1OC | 115 |
| Nc1ccc(NC(=O)c2cccc(N)c2)cc1 | 96.2 |
| O=C(N/N=C/c1ccccc1O)Nc1nn[nH]n1 | 104 |
| CCOC(=O)/C(C#N)=C/c1cccc(C)c1 | 98.2 |
| c1ccc(/C(=N\N=C(/c2ccccc2)c2cccs2)c2cccs2)cc1 | 103 |
| Nc1ccccc1C(=O)Nc1ccc(Cl)cc1Cl | 102 |
| CC1=CC(=O)c2ccccc2C1=O | 101 |
| O=C(O)CNC(=O)c1ccccc1 | 96.6 |
| COC(=O)Nc1nc2ccc(C(=O)c3cccs3)cc2[nH]1 | 16.6 |
| CCOC(=O)C(C#N)Cc1ccccc1 (stereo not given) | 112 |
| Cc1nc2ccccc2c2nnc(SCC(=O)N(Cc3ccccc3)c3ccccc3)n12 | 98 |
| CC1=C(/C=C/C(C)=C/C=C/C(C)=C/CO)C(C)(C)CCC1 | 102 |
| CC(=O)Nc1cccc(Cl)c1C | 88.9 |
| COc1cc([C@@H]2c3cc4c(cc3[C@H](O)[C@H]3COC(=O)[C@H]23)OCO4)cc(OC)c1OC | 16.5 |
| CC1CCC(C(=O)O)N1 (stereo not given) | 96 |

Tested on: PC-3 prostate
Assay: as above
Conditions: 10 µM

| Structure (SMILES) | growth [%] |
| --- | --- |
| COCCCC/C(=N\OCCN)c1ccc(C(F)(F)F)cc1 | 79.8 |
| Cc1ccccc1N=C(c1ccccc1)C1C(=O)c2ccccc2C1=O | 59.8 |
| O=C(O)C(c1ccccc1)C(O)c1ccccc1 (stereo not given) | 92.6 |
| CC(C)(C)c1cc(O)c(C(C)(C)C)cc1O | 76.3 |
| O=C(CCNNC(=O)c1ccncc1)NCc1ccccc1 | 87.4 |
| CCCNc1ccc(C2=NCCCN2)cc1 | 94.6 |
| O=[N+]([O-])c1ccc(O)c(S(=O)(=O)O)c1 | 97.3 |
| C/C=C/CC(C)C(O)C1C(=O)NC(CC)C(=O)N(C)CC(=O)N(C)C(CC(C)C)C(=O)NC(C(C)C)C(=O)N(C)C(CC(C)C)C(=O)NC(C)C(=O)NC(C)C(=O)N(C)C(CC(C)C)C(=O)N(C)C(CC(C)C)C(=O)N(C)C(C(C)C)C(=O)N1C (stereo not given) | 11.7 |
| O=[N+]([O-])c1ccc(N=Nc2ccccc2)cc1 | 83.5 |
| O=C(CC(=O)c1ccccc1O)c1ccccc1 | 92.6 |
| CCn1c(=O)n(C)c2c(=O)n(C)c(=O)n(C)c21 | 97.4 |
| CCCCCCCCCCCCCCCCC1CC(=O)OC1=O (stereo not given) | 98.9 |
| O=C1c2ccccc2C(=O)N1OCc1ccccc1 | 77.7 |
| C[C@@H](c1ccccc1)[C@@H](C(=O)O)c1ccccc1 | 94.5 |
| CC(=O)C1CCCCC1 | 96.8 |
| Nc1ccc(CC(=O)O)c(N)c1 | 101 |
| CN(C)c1ccc(CNC(C(=O)c2ccccc2)c2ccccc2)cc1 (stereo not given) | 85.7 |

| Structure (SMILES) | growth [%] |
| --- | --- |
| S=C(Nc1ccccc1)N1CCCCC1 | 96.4 |
| O=C(O)CCCc1ccccc1 | 99.3 |
| COc1cc(OC)c2ccc(=O)oc2c1 | 100 |
| Cc1cc(=O)[nH]c(NN=C2CCCC2)n1 | 80.7 |
| Nc1ccc(C(=O)c2ccc(N)c(Br)c2)cc1Br | 22.4 |
| CCCC(=O)c1cc(C)ccc1OC | 91.3 |
| Nc1ccc(NC(=O)c2cccc(N)c2)cc1 | 82.9 |
| O=C(N/N=C/c1ccccc1O)Nc1nn[nH]n1 | 95.6 |
| c1ccc(/C(=N\N=C(/c2ccccc2)c2cccs2)c2cccs2)cc1 | 99.8 |
| Nc1ccccc1C(=O)Nc1ccc(Cl)cc1Cl | 78.8 |
| CC1=CC(=O)c2ccccc2C1=O | 108 |
| COC(=O)Nc1nc2ccc(C(=O)c3cccs3)cc2[nH]1 | 22.7 |
| CCOC(=O)C(C#N)Cc1ccccc1 (stereo not given) | 90.2 |
| Cc1nc2ccccc2c2nnc(SCC(=O)N(Cc3ccccc3)c3ccccc3)n12 | 84.1 |
| CC1=C(/C=C/C(C)=C/C=C/C(C)=C/CO)C(C)(C)CCC1 | 96.5 |
| CC1CCC(C(=O)O)N1 (stereo not given) | 99.2 |
